Reference: PubChem BioAssay (NCI)
About 79,000 compounds went through this panel and 15% of them were active in at least one assay; those are over-represented in the sample as a whole. The source made the active and inactive calls. No stated cut-off is given here; in the data, active means growth inhibition above about 70%; inactive means the rest.

What was measured:
[1] = NCI Yeast Anticancer Drug Screen. Data for the rad52 strain (AID 147);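 further: 0% = growth of vehicle-treated control cultures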; conditions: S. cerevisiae rad52 mutant growth inhibition, stronger effect = higher value
Summary of the method: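 Genetically altered yeast (DNA damage repair defect) treated with compound; inhibition calculated relative to vehicle.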

[2] = NCI Yeast Anticancer Drug Screen. Data for the wt1 strain (AID 149);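 further: 0% = growth of vehicle-treated wt1 cultures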; conditions: S. cerevisiae wt1 strain (SPY 50644) growth inhibition, stronger effect = higher value
Summary of the method: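 wt1 strain grown with compound or vehicle; inhibition taken from the growth difference.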

[3] = NCI Yeast Anticancer Drug Screen. Data for the rad50EPP+ strain (AID 151);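 further: 0% = growth of vehicle-treated control cultures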; conditions: S. cerevisiae rad50 mutant strain, stronger effect = higher value
Summary of the method: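 Strain rad50EPP+; compound exposure; % growth inhibition vs vehicle.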

[4] = NCI Yeast Anticancer Drug Screen. Data for the rad50 strain (AID 155);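 further: 0% = growth of vehicle-only cultures of the same strain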; conditions: S. cerevisiae rad50 strain growth inhibition, stronger effect = higher value
Summary of the method: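 DNA repair mutant yeast, compound exposure, growth read-out; inhibition is taken relative to vehicle.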

[5] = NCI Yeast Anticancer Drug Screen. Data for the mec2-1 strain (AID 157); conditions: S. cerevisiae mec2-1 strain, stronger effect = higher value
Summary of the method: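 Cells of the genetically defined mec2-1 yeast strain are incubated with test compound. Inhibition of growth is calculated against vehicle-treated controls.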

[6] = NCI Yeast Anticancer Drug Screen. Data for the rad14 strain (AID 159);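 further: 0% = growth of vehicle-treated control cultures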; conditions: S. cerevisiae rad14 strain growth inhibition, stronger effect = higher value
Summary of the method: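 DNA repair-defective yeast, compound-exposed; % growth inhibition derived by comparison with vehicle-treated controls.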

[7] = NCI Yeast Anticancer Drug Screen. Data for the sgs1 mgt1 strain (AID 161);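 further: 0% = growth of cultures given vehicle only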; conditions: S. cerevisiae sgs1 mgt1 strain, stronger effect = higher value
Summary of the method: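 Genetically altered yeast, compound exposure, growth inhibition relative to vehicle.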

[8] = NCI Yeast Anticancer Drug Screen. Data for the CLN2oe strain (AID 163);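 further: 0% = growth of vehicle-only control cultures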; conditions: S. cerevisiae CLN2oe strain, stronger effect = higher value
Summary of the method: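 Strain altered in cell-cycle control, incubated with compound; growth compared to solvent-treated controls.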

[9] = NCI Yeast Anticancer Drug Screen. Data for the cln2 rad14 strain (AID 165);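 further: 0% = growth equal to vehicle treated cultures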; conditions: S. cerevisiae cln2 rad14 strain, stronger effect = higher value
Summary of the method: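 The screen exposed genetically defined yeast (cln2 rad14) to test compounds and scored growth inhibition relative to vehicle-treated controls.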

[10] = NCI Yeast Anticancer Drug Screen. Data for the bub3 strain (AID 167); conditions: S. cerevisiae bub3 mutant strain, stronger effect = higher value
Summary of the method: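 In this screen, a yeast mutant lacking normal mitotic checkpoint function is challenged with compound. Relative growth versus vehicle gives the inhibition value.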

[11] = NCI Yeast Anticancer Drug Screen. Data for the wt2 strain (AID 169);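 further: 0% = growth of vehicle-treated yeast cultures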; conditions: S. cerevisiae wt2 strain growth inhibition, stronger effect = higher value
Summary of the method: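 Steps: yeast strain treated with compound; growth recorded; inhibition calculated relative to cultures given vehicle alone.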

[12] = NCI Yeast Anticancer Drug Screen. Data for the mlh1 strain (AID 171);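 further: 0% = growth of vehicle-treated control cultures of the same strain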; conditions: S. cerevisiae mlh1 strain growth inhibition, stronger effect = higher value
Summary of the method: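 Yeast screen: mutant strain plus compound, growth scored against vehicle control wells.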

[13] = NCI Yeast Anticancer Drug Screen. Data for the sgs1 strain (AID 173);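 further: 0% = growth of vehicle-only control cultures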; conditions: S. cerevisiae sgs1 mutant, stronger effect = higher value
Summary of the method: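 Inhibition of yeast growth served as the measure. The mutant strain was treated with each compound, and growth was normalised to cultures receiving vehicle alone.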

[14] = NCI Yeast Anticancer Drug Screen. Data for the mlh1 rad18 strain (AID 175); conditions: S. cerevisiae mlh1 rad18 strain growth inhibition, stronger effect = higher value
Summary of the method: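 Compound-treated yeast growth, normalised to vehicle controls. Strain bears defined DNA repair mutations.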

[15] = NCI Yeast Anticancer Drug Screen. Data for the rad18 strain (AID 177); conditions: S. cerevisiae rad18 mutant growth inhibition, stronger effect = higher value
Summary of the method: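 Inhibition values reflect reduced yeast growth compared with vehicle-treated controls, using a strain engineered with a DNA damage repair defect.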

[16] = NCI Yeast Anticancer Drug Screen. Data for the mgt1 strain (AID 153); conditions: S. cerevisiae mgt1 mutant growth inhibition, stronger effect = higher value
Summary of the method: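 Read-out: yeast growth inhibition vs vehicle control. Strain mgt1, drawn from a panel altered in DNA damage repair or cell cycle control.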

[17] = at 5.0 µM (retest, dose inferred, filed as 0.5)
[18] = at 50.0 µM (retest, dose inferred, filed as 5.0)

Measured: growth inhibition

CC(=O)c1ccc(NCN2C(=O)c3ccccc3C2=O)cc1
inactive: [1]; at 1.2 µM -31% | [1]; at 3.7 µM -8% | [1]; at 11.0 µM 28% | [2]; at 1.2 µM -51% | [2]; at 3.7 µM -41% | [2]; at 11.0 µM -36% | [2]; at 33.0 µM 66% | [3]; at 1.2 µM -17% | [3]; at 3.7 µM -32% | [3]; at 11.0 µM 6% | [4]; at 1.2 µM -20% | [4]; at 3.7 µM -12% | [4]; [17] 42% | [4]; at 11.0 µM 55% | [5]; at 1.2 µM -8% | [5]; at 3.7 µM -30% | [5]; [17] 51% | [5]; at 11.0 µM 16% | [6]; at 1.2 µM -50% | [6]; at 3.7 µM -39% | [6]; at 11.0 µM -19% | [6]; at 33.0 µM 66% | [7]; [17] 7% | [7]; [18] 25% | [8]; at 1.2 µM -19% | [8]; at 3.7 µM -32% | [8]; at 11.0 µM -31% | [8]; at 33.0 µM 53% | [9]; [17] 48% | [9]; [18] 35% | [10]; at 1.2 µM -15% | [10]; at 3.7 µM -2% | [10]; [17] 34% | [10]; at 11.0 µM 22% | [10]; [18] 42% | [11]; at 1.2 µM -49% | [11]; at 3.7 µM -36% | [11]; at 11.0 µM -15% | [11]; at 33.0 µM 64% | [12]; at 1.2 µM -44% | [12]; at 3.7 µM -48% | [12]; at 11.0 µM 6% | [12]; at 33.0 µM 68% | [13]; at 1.2 µM -25% | [13]; at 3.7 µM -28% | [13]; at 11.0 µM -13% | [14]; [17] 36% | [15]; at 1.2 µM -36% | [15]; at 3.7 µM -21% | [15]; at 11.0 µM 47%
active: [1]; at 33.0 µM 84% | [1]; at 100.0 µM 92% | [2]; at 100.0 µM 89% | [3]; at 33.0 µM 70% | [3]; at 100.0 µM 90% | [4]; at 33.0 µM 85% | [4]; [18] 99% | [4]; at 50.0 µM 82.7% | [4]; at 100.0 µM 89% | [5]; at 33.0 µM 81% | [5]; [18] 99% | [5]; at 50.0 µM 84.5% | [5]; at 100.0 µM 91% | [6]; at 100.0 µM 93% | [8]; at 100.0 µM 82% | [10]; at 33.0 µM 79% | [10]; at 100.0 µM 91% | [11]; at 100.0 µM 89% | [12]; at 100.0 µM 83% | [13]; at 33.0 µM 73% | [13]; at 100.0 µM 86% | [14]; [18] 99% | [14]; at 50.0 µM 85.8% | [15]; at 33.0 µM 90% | [15]; at 100.0 µM 92%

O=C(O)CN(CCNC(=O)OCC1c2ccccc2-c2ccccc21)CCNC(=O)OCC1c2ccccc2-c2ccccc21
inactive: [2]; at 1.2 µM -1% | [2]; at 3.7 µM -4% | [2]; at 11.0 µM 2% | [3]; at 1.2 µM 0% | [3]; at 3.7 µM 4% | [3]; at 11.0 µM 5% | [3]; at 33.0 µM 7% | [3]; at 100.0 µM 5% | [16]; at 1.2 µM -4% | [16]; at 3.7 µM -1% | [16]; at 11.0 µM 9% | [4]; at 1.2 µM -3% | [4]; at 3.7 µM -9% | [4]; [17] -21% | [4]; at 11.0 µM 11% | [4]; [18] 36% | [5]; at 1.2 µM -3% | [5]; at 3.7 µM -5% | [5]; [17] -10% | [5]; at 11.0 µM -3% | [5]; [18] -6% | [6]; at 1.2 µM 0% | [6]; at 3.7 µM 1% | [6]; at 11.0 µM 34% | [7]; [17] -1% | [7]; [18] -4% | [8]; at 1.2 µM -1% | [8]; at 3.7 µM 1% | [8]; at 11.0 µM 2% | [9]; [17] 3% | [9]; [18] 15% | [10]; at 1.2 µM -1% | [10]; at 3.7 µM 0% | [10]; [17] -16% | [10]; at 11.0 µM 1% | [10]; [18] -9% | [11]; at 1.2 µM -3% | [11]; at 3.7 µM -3% | [12]; at 1.2 µM -1% | [12]; at 3.7 µM -3% | [12]; at 11.0 µM 11% | [13]; at 1.2 µM 0% | [13]; at 3.7 µM -1% | [13]; at 11.0 µM 9% | [14]; [17] 3% | [14]; [18] 62% | [15]; at 1.2 µM -2% | [15]; at 3.7 µM -2% | [15]; at 11.0 µM 4%
active: [2]; at 33.0 µM 71% | [2]; at 100.0 µM 94% | [16]; at 33.0 µM 98% | [16]; at 100.0 µM 95% | [4]; at 33.0 µM 97% | [4]; at 50.0 µM 93.7% | [4]; at 100.0 µM 94% | [5]; at 33.0 µM 98% | [5]; at 50.0 µM 95.3% | [5]; at 100.0 µM 96% | [6]; at 33.0 µM 98% | [6]; at 100.0 µM 95% | [7]; at 50.0 µM 95.5% | [8]; at 33.0 µM 96% | [8]; at 100.0 µM 90% | [9]; at 50.0 µM 93.5% | [10]; at 33.0 µM 93% | [10]; at 50.0 µM 95% | [10]; at 100.0 µM 94% | [11]; at 11.0 µM 75% | [11]; at 33.0 µM 98% | [11]; at 100.0 µM 95% | [12]; at 33.0 µM 98% | [12]; at 100.0 µM 96% | [13]; at 33.0 µM 97% | [13]; at 100.0 µM 94% | [14]; at 50.0 µM 95.1% | [15]; at 33.0 µM 95% | [15]; at 100.0 µM 94%
